# According to PubChem BioAssay (NCI):
# The panel holds about 83,000 compounds, 20% with a hit somewhere; the sample as a whole holds those more often.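 Interpretation: 100, growth as untreated; towards 0, rising growth inhibition; 0, no net growth; 0 to -100, cell death. Compounds scoring below 10 were considered active.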 Active and inactive are the calls of the source.
# Test system: COLO 205 colon
# Test: NCI-60 one-dose screen, 48 h (100 = growth as untreated, 0 = no growth, -100 = all killed)
# Conditions: 10 µM unless noted
# Procedure: Cells are grown in 96 well plates and exposed to the test compound for 48 hours. Compounds are tested at a single concentration, which is 10^-5 M for most compounds. The reported endpoint is percent growth (GI% or GIPRCNT), where numbers from 0 - 100% represent growth inhibition, and numbers from -100% - 0 represent cell death. For example, a value of 40 represents 60% growth inhibition. A value of 0 means no net growth occurred over the course of the experiment. A value of -40 indicates 40% of cells at the beginning of the experiment died by the end of the experiment. A value of -100 means all cells are dead at the end of the experiment.
# NCI-60 Human Tumor Cell Lines Screen was performed using the standard one-dose NCI protocol, which is described in more detail at https://dtp.cancer.gov/discovery_development/nci-60/default.htm.
# Compounds with GIPRCNT values below 10 were considered active. Activity score was based on GIPRCNT using the following formula: […]
# Score is 0 for GIPRCNT values of 100 or above, 50 for GIPRCNT values of 0, and 100 for GIPRCNT values of -100.
row,Compound,growth
1,O=Cc1[nH]c(Sc2ccccc2)c2ccccc12,64.8% (inactive)
2,CCC1=C[C@H]2CN(CCc3c([nH]c4ccccc34)[C@@](C(=O)OC)(c3cc4c(cc3OC)N(C)[C@H]3[C@@](O)(C(=O)OC)[C@H](OC(C)=O)[C@]5(CC)[C@@H]6C[C@@H]6CN6CC[C@]43[C@@H]65)C2)C1,-43.5% (active)
3,CCOC(=O)c1c(C)nc2c(c1N)/C(=C/c1cccs1)C(=O)N2Cc1ccccc1,61.3% (inactive)
4,CC(C)Cc1cc(CNC(=O)C2[C@H]3CN(C(=O)c4ccccc4)C[C@@H]23)nn1-c1ccccc1 (stereo not given in full),93.1% (inactive)
5,CN(C)CSc1nc2ccccc2s1,91.6% (inactive)
6,Cc1c(Cl)cccc1NC(=O)c1sc2nc3c(cc2c1N)COCC3,24.1% (inactive)
7,Oc1ccc(CNNc2ccnc3c(O)cccc23)c2cccnc12,64.8% (inactive)
8,CCC[S@](=O)c1ccc2nc(NC(=O)OC)[nH]c2c1,100% (inactive)
9,[2H]c1nc(Nc2ncc3cc(C(=O)N(C)C)n(C4CCCC4)c3n2)c([2H])c([2H])c1N1C([2H])([2H])C([2H])([2H])NC([2H])([2H])C1([2H])[2H],28.1% (inactive)
10,CCN(CC)CC#CCOC(=O)[C@]1(C)CCC[C@]2(C)[C@H]3C[C@H]4C(C(C)C)=C[C@]3(CC[C@H]21)[C@@H]1C(=O)CCC(=O)[C@@H]14,36.2% (inactive)
11,NS(=O)(=O)c1ccc(N2Cc3cc(Cl)ccc3OC3=C2C(=O)N(CC2CCCCC2)C3=O)cc1,-83.2% (active)
12,CCCCC(=O)Nc1c(C(=O)Nc2ccccc2)sc2nc3c(cc12)C(OC(=O)CCCC)CCC3 (stereo not given),90.3% (inactive)
13,Cn1c2c(c3ccc(-c4ccn[nH]4)cc3c1=O)C(=O)c1ccccc1-2,53.8% (inactive)
14,C=C1C(=O)O[C@H]2[C@H]1CC/C(COC(=O)CCCCCCC(=O)OC/C1=C/CC[C@@]3(C)O[C@H]3[C@H]3OC(=O)C(=C)[C@@H]3CC1)=C\CC[C@@]1(C)O[C@@H]21,-64.6% (active)
15,COc1cc(-c2nn(-c3ccc(Br)cc3)cc2CO)ccc1O,119% (inactive)
16,COc1ccc(-c2cs/c(=N\N=C\c3ccc(O)cc3O)n2/N=C/c2ccc(O)cc2O)cc1,-81.1% (active)
17,O=[N+]([O-])c1cccc(CN(Cc2cccc([N+](=O)[O-])c2O)c2ccccc2)c1O,78% (inactive)
18,Nc1c(C(=O)Nc2cccc3ccccc23)sc2nc3c(cc12)CCCCC3,2.61% (active)
19,C=C(C)[C@@H]1CC[C@]2(C(=O)OCCOCCOCC[P+](c3ccccc3)(c3ccccc3)c3ccccc3)CC[C@]3(C)[C@H](CC[C@@H]4[C@@]5(C)CC[C@H](OC(=O)C(Cl)Cl)C(C)(C)[C@@H]5CC[C@]43C)[C@@H]12,-83.7% (active)
20,CSc1nc(-c2ccc(F)cc2)c(C#N)c(N2CCOCC2)n1,106% (inactive)

row,Compound,growth
1,COC(=O)c1ccc2c(c1)n(Cc1ccc3ccccc3c1)c[n+]2Cc1ccc2ccccc2c1,3.66% (active)
2,C#C[C@@]1(O)[C@@H](CO)O[C@@H](n2cc(F)c3c(N)ncnc32)[C@@H]1O,-43.4% (active)
3,COc1ccc(-c2nc(C#N)c(NCC(c3ccco3)N3CCCC3)o2)cc1 (stereo not given),19.9% (inactive)
4,COCCc1n(Cc2ccc3ccccc3c2)c2ccccc2[n+]1Cc1ccc2ccccc2c1,-71% (active)
5,CC(/C=C/c1ccccc1)=N/NC(=O)c1ccncc1,119% (inactive)
6,CCCCC1=c2c([nH]c3ccc(OC)cc23)=NC2C=CC=NC12 (stereo not given),106% (inactive)
7,C(=C\c1cn(-c2ccccc2)nc1-c1ccccc1)/c1nnc(-c2c[nH]c3ccccc23)o1,31.8% (inactive)
8,COCCOCCOCc1n(Cc2ccc3ccccc3c2)c2ccccc2[n+]1Cc1ccc2ccccc2c1,-60.7% (active)
9,c1cc(CNC23CC4CC(CC(C4)C2)C3)cc(C[N+](Cc2cccc(CNC34CC5CC(CC(C5)C3)C4)c2)(Cc2cccc(CNC34CC5CC(CC(C5)C3)C4)c2)Cc2cccc(CNC34CC5CC(CC(C5)C3)C4)c2)c1 (stereo not given),-40.9% [42 µM] (active)
10,CC1(C)CC[C@]2(c3nnc(-c4ccncc4)o3)CC[C@]3(C)C(=CC[C@@H]4[C@@]5(C)CCC(=O)C(C)(C)[C@@H]5CC[C@]43C)[C@@H]2C1,85% (inactive)
11,C#C[C@@]1(O)[C@@H](CO)O[C@@H](n2cc(Br)c3c(N)ncnc32)[C@@H]1O,-36.8% (active)
12,CN(C)[C@@H]1C(=O)C(C(N)=O)=C(O)[C@@]2(O)C(=O)C3=C(O)c4c(O)cc(CN5CCc6ccccc6C5)c(Cl)c4C[C@H]3C[C@@H]12,-78.3% (active)
13,C=CCn1c(CN2CCN(c3cc4c(cc3F)c(=O)c(C(=O)O)cn4C3CC3)CC2)n[nH]c1=S,102% (inactive)
14,O=C1NC(c2ccc(F)cc2)N=C2C(c3ccccc3)=NOC12 (stereo not given),116% (inactive)
15,O=C(/C(=C\c1c(-c2ccccc2)[nH]c2ccccc12)S(=O)(=O)c1ccccc1)c1ccccc1,70.8% (inactive)
16,C=C(C)[C@@H]1CC[C@]2(C(=O)N3CCN(C)CC3)CC[C@]3(C)[C@H](CC[C@@H]4[C@@]5(C)C/C(=C/c6ccco6)C(=O)C(C)(C)[C@@H]5CC[C@]43C)[C@@H]12,74.6% (inactive)
17,COc1ccc(N(C)c2nc(Cl)nc3ccn(C)c23)cc1,-71.1% (active)
18,COc1cc2c(cc1OC)C(Sc1ccc(Cl)cc1)c1c(nc(N)c(C#N)c1N)O2 (stereo not given),-65.6% (active)
19,COCCOCCOCc1n(Cc2ccc3ccccc3n2)c2ccccc2[n+]1Cc1ccc2ccccc2n1,-31.4% (active)
20,O=c1c2ccccc2n(CC(O)CN2CCCC2)c2c(Br)cccc12 (stereo not given),82.4% (inactive)
